Measured values taken from PubChem BioAssay (NCI).
This is part of a sample that, as a whole, favours compounds with a hit. Of some 79,000 tested, about 15% had one in any assay. Activity calls are given as the source filed them. Rule as the data show it: active = growth inhibition above about 70%; inactive = the rest.

Assay: NCI Yeast Anticancer Drug Screen. Data for the rad50 strain (AID 155);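 also: 0% = growth of vehicle-only cultures of the same strain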
Conditions: S. cerevisiae rad50 strain growth inhibition, active compounds read high
Procedure: Growth inhibition of yeast strains with defined genetic alterations is measured as a screen for potential anti-cancer activity. Selected strains with alterations in DNA damage repair or cell cycle control were exposed to compounds and growth inhibition was measured relative to vehicle treated controls. The strain used in this assay is rad50

[1] = at 5.0 µM (retest, dose inferred, filed as 0.5)
[2] = at 50.0 µM (retest, dose inferred, filed as 5.0)

Measured: growth inhibition

COC(=O)C(=O)CC(=O)c1cccc(OC)c1
inactive: at 1.2 µM -13% | at 3.7 µM -15% | [1] -150% | at 11.0 µM -10% | at 33.0 µM 32% | [2] 51% | at 50.0 µM 19.4% | at 100.0 µM 44%

CCN1CCC(O)(c2ccc(Oc3ccc(Cl)cc3)cc2)C(C(=O)c2ccc(Oc3ccc(Cl)cc3)cc2)C1 (stereo not given)
active: at 50.0 µM 83%
inactive: at 1.2 µM -20% | at 3.7 µM -7% | [1] 51% | at 11.0 µM -8% | at 33.0 µM -30% | [2] 7% | at 100.0 µM -6%

C[N+](C)([O-])CCCNc1c2ccccc2nc2cccc([N+](=O)[O-])c12
active: at 11.0 µM 91% | at 33.0 µM 94% | [2] 89% | at 50.0 µM 86.8% | at 100.0 µM 95%
inactive: at 1.2 µM 31% | at 3.7 µM 68% | [1] 63%

O=C1C(/C=C/c2ccc(Cl)cc2)=NNC2N1N=C1NC(=O)C3(NN12)c1ccccc1-c1ccccc13 (stereo not given)
active: at 50.0 µM 83.3%
inactive: at 1.2 µM -7% | at 3.7 µM -15% | [1] -10% | at 11.0 µM -21% | at 33.0 µM -1% | [2] 22% | at 100.0 µM 12%

O=C(NCCNCCNC(=O)c1cc(-c2ccccc2)nc2ccccc12)c1cc(-c2ccccc2)nc2ccccc12
inactive: at 1.2 µM -3% | at 3.7 µM -2% | [1] -11% | at 11.0 µM -4% | at 33.0 µM -2% | [2] 28% | at 50.0 µM 31.6% | at 100.0 µM 1%
